Laboratory results: PubChem BioAssay (EPA / NIEHS)
Inconclusive results are not listed. The source made the active and inactive calls. How the source made its calls, unless noted: active means hit-call score of the fitted dose curve at least 0.9, where 1 is the maximum; inactive means score below 0.9.

Assays:
[1] = CCTE_Simmons_MITO_basal_resp_rate: CCTE's HepG2 Seahorse XF Respirometric Screening Assay at Basal Respiratory State, Simmons Lab (AID 2284001); details: actives raise or lower the signal
Method in brief: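 HepG2 cells were given test chemicals at 7 concentrations, 125 nM to 100 uM final, and oxygen consumption rate was read every 6 min (3 min mix, 3 min measure) over 72 min. Basal-phase OCR was fitted bidirectionally against DMSO.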

[2] = CCTE_Simmons_MITO_inhib_resp_rate: CCTE's HepG2 Seahorse XF Respirometric Screening Assay at Inhibited Respiratory State [full ETC block], Simmons Lab (AID 2284006); details: actives raise or lower the signal
Method in brief: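 HepG2 cells on Seahorse XF96; oxygen consumption measured after test compound, then FCCP, then rotenone/antimycin A injections over 72 min. Test chemicals at 7 concentrations, 125 nM–100 uM final. OCR fitted bidirectionally versus DMSO.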

[3] = CCTE_Simmons_MITO_viability: CellTiter-Glo Viability Assessment for CCTE's HepG2 Seahorse XF Respirometric Screening Assay [post-hoc], Simmons Lab (AID 2284007; active means hit-call score of the fitted dose curve at least 0.9, where 1 is the maximum;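 on AC50: cells exposed to chemical for 90 min before the ATP read; actives lower ATP signal relative to DMSO baseline meaning reduced viability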)
Method in brief: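 HepG2 cells from the Seahorse XF respirometry run were exposed 90 min to a 7-point series, 125 nM–100 uM final, DMSO vehicle; ATP content then read by luciferase luminescence. Three biological replicates, technical singles; loss of signal fitted versus DMSO.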

[4] = CCTE_Shafer_MEA_acute_spike_number: CCTE's Neural Acute Assay for Total Number of Spikes, Shafer Lab (AID 2284008);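 on AC50: curve fitted for decrease in spike count so AC50 reflects inhibitors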
Method in brief: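 Total spike count from 40 min recordings before and during compound exposure (0.03-40 uM), given as per-well percent change. Cortical cultures from rat, DIV 13 or 15, 37 C; adaptive detection threshold 8x rms noise.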

[5] = CCTE_Shafer_MEA_acute_firing_rate_mean: CCTE's Neural Acute Assay for Mean Firing Rate, Shafer Lab (AID 2284009);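 further: analyzed for loss of signal so actives lower firing rate relative to DMSO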
Method in brief: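 Read-out: well-mean spike rate (spikes/recording length/electrodes), % change from 40 min pre-dose baseline to 40 min with compound. Rat cortical cultures, DIV 13 or 15, 37 C; 0.03-40 uM; DMSO as negative control.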

[6] = CCTE_Harrill_HTTr_Viability_MCF7: CCTE's 6-hour Cell Viability Assessment for the High-Throughput Transcriptomics (HTTr) Platform, in MCF-7 cells cultured in DMEM + 10% fetal bovine serum, Harrill Lab (AID 2284010)
Method in brief: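 Membrane integrity was scored by high-content imaging of propidium iodide dye exclusion after a 6 h exposure across an eight-point dilution series. Data were fitted bidirectionally relative to DMSO as negative control and baseline.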

[7] = CCTE_Harrill_HTTr_Apoptosis_MCF7: CCTE's 6-hour Apoptosis Assessment for the High-Throughput Transcriptomics (HTTr) Platform, in MCF-7 cells cultured in DMEM + 10% fetal bovine serum, Harrill Lab (AID 2284011)
Method in brief: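 High-content imaging of CellEvent Caspase 3/7 Green signal follows a six-hour exposure, with eight concentrations per chemical. MCF-7 cells grown in DMEM plus 10% fetal bovine serum; activity fitted in both directions against DMSO.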

[8] = biological target: Nucleoli Translocation, AR (gene 367) (UniProt P10275); experiment: UPITT_HCI_U2OS_AR_TIF2_Nucleoli_Antagonist: University of Pittsburgh U2OS Androgen Receptor-Transcriptional Intermediary Factor 2 (AR-TIF2) Antagonism High Content Imaging Assay for Nucleoli Translocation (AID 2283997; active means hit-call score of the fitted dose curve at least 0.9, where 1 is the maximum)
Sequence of Nucleoli Translocation, AR (gene 367) (P10275 whole entry, looked up): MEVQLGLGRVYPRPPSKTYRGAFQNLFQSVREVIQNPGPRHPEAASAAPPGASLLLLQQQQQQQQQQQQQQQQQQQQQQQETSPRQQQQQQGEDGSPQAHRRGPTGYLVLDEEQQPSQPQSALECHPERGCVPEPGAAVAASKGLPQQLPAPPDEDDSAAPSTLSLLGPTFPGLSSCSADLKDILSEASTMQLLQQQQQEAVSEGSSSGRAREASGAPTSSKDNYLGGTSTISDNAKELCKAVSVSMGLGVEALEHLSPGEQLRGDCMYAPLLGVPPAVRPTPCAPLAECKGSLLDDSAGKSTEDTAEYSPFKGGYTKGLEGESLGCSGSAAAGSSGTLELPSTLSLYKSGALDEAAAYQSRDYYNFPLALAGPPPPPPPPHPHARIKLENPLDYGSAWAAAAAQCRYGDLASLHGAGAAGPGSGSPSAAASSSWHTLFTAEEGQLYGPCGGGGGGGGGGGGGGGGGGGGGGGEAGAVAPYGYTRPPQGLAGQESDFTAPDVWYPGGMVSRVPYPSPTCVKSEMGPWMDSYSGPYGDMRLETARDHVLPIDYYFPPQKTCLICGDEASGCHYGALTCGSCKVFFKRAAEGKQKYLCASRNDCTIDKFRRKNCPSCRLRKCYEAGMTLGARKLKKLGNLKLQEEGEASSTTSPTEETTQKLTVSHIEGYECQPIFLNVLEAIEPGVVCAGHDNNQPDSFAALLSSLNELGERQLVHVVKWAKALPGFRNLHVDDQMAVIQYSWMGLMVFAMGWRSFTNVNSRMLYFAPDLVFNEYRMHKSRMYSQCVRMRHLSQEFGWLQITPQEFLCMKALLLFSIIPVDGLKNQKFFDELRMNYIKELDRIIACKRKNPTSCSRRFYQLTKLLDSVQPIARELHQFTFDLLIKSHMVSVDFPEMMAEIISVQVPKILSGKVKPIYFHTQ
Method in brief: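 U2OS cells expressing RFP-tagged human AR and GFP-tagged TIF2 were imaged by high-content fluorescence microscopy for red AR signal in the nucleolar region. Compounds were screened at 20 uM final (0.2% DMSO), with activity fitted relative to DHT as baseline.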

[9] = biological target: Nucleoli Translocation, AR (gene 367) (UniProt P10275); experiment: UPITT_HCI_U2OS_AR_TIF2_Nucleoli_Agonist: University of Pittsburgh U2OS Androgen Receptor-Transcriptional Intermediary Factor 2 (AR-TIF2) Agonism High Content Imaging Assay for Nucleoli Translocation (AID 2283998; active means hit-call score of the fitted dose curve at least 0.9, where 1 is the maximum)
Method in brief: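 Nucleolar translocation of AR-RFP, with TIF2-GFP coexpressed in human osteosarcoma U2OS, imaged by high-content fluorescence. Compounds tested singly at 20 uM final, confirmed in triplicate, then titrated 0.195–50 uM final; gain-of-signal relative to DMSO.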

[10] = biological target: Ratio of Nucleoli Translocation and Cytoplasm, AR (gene 367) (UniProt P10275); experiment: UPITT_HCI_U2OS_AR_TIF2_Nucleoli_Cytoplasm_Ratio_Agonist: University of Pittsburgh U2OS Androgen Receptor-Transcriptional Intermediary Factor 2 (AR-TIF2) Agonism High Content Imaging Assay for Ratio of Nucleoli Translocation and Cytoplasm (AID 2284000; active means hit-call score of the fitted dose curve at least 0.9, where 1 is the maximum;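 further: hits raise the red nucleolar to cytoplasm ratio above vehicle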)
Sequence of Ratio of Nucleoli Translocation and Cytoplasm, AR (gene 367) (P10275 whole entry, looked up): as above
Method in brief: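 U2OS cells expressing RFP-tagged human AR and GFP-tagged TIF2 were imaged by high-content fluorescence microscopy. The endpoint is the ratio of nucleolar to cytoplasmic red fluorescence, fitted for gain of signal relative to DMSO. Concentration-response spanned 0.195 to 50 uM final (0.5% DMSO).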

SMILES: CC(C)(c1cc(Br)c(O)c(Br)c1)c1cc(Br)c(O)c(Br)c1
- AC50 [1]: 4.5 µM (active)
- outcome [2]: inactive
- outcome [3]: inactive
- outcome [4]: inactive
- outcome [5]: inactive
- outcome [6]: inactive
- outcome [7]: inactive

SMILES: Cc1cc(F)ccc1-c1cc(N2CC[C@@H](O)[C@H]2CO)ncc1N(C)C(=O)C(C)(C)c1cc(C(F)(F)F)cc(C(F)(F)F)c1
- outcome [8]: inactive
- AC50 [9]: 40.8 µM (active)
- AC50 [10]: 60.4 µM (active)
- AC50 [1]: 40.8 µM (active)
- outcome [2]: inactive
- outcome [3]: inactive
- outcome [6]: inactive
- outcome [7]: inactive

SMILES: CCCCCCCCCCCO
- AC50 [1]: 80.1 µM (active)
- outcome [2]: inactive
- outcome [6]: inactive
- outcome [7]: inactive

SMILES: CC/C(=C(/CC)c1ccc(O)cc1)c1ccc(O)cc1
- AC50 [1]: 8.17 µM (active)
- AC50 [2]: 6.72 µM (active)
- AC50 [3]: 12 µM (active)
- AC50 [4]: 8.49 µM (active)
- AC50 [5]: 8.49 µM (active)
- outcome [6]: inactive
- outcome [7]: inactive

SMILES: Oc1ccc2ccccc2c1
- outcome [8]: inactive
- outcome [9]: inactive
- outcome [10]: inactive
- outcome [6]: inactive
- outcome [7]: inactive

SMILES: OCCO
- outcome [8]: inactive
- outcome [9]: inactive
- outcome [10]: inactive
- outcome [6]: inactive
- outcome [7]: inactive

SMILES: CCCCCCCCCC(=O)O
- outcome [8]: inactive
- outcome [10]: inactive
- AC50 [1]: 23.2 µM (active)
- outcome [2]: inactive
- outcome [3]: inactive
- outcome [6]: inactive
- outcome [7]: inactive

SMILES: CC(C)(C)c1csc(-c2cc3cc(OCc4ccccc4CC(=O)O)ccc3o2)n1
- AC50 [1]: 4.24 µM (active)
- AC50 [2]: 4.67 µM (active)
- AC50 [3]: 50 µM (active)
- outcome [6]: inactive
- outcome [7]: inactive

SMILES: O=C1CCC(C2CCCCC2)CC1
- outcome [1]: inactive
- outcome [2]: inactive
- outcome [3]: inactive
- outcome [6]: inactive
- outcome [7]: inactive

SMILES: CCCCCCCCOC(=O)c1cc(O)c(O)c(O)c1
- AC50 [1]: 13.6 µM (active)
- outcome [2]: inactive
- AC50 [4]: 4.46 µM (active)
- AC50 [5]: 4.46 µM (active)
- outcome [6]: inactive
- outcome [7]: inactive
